Drawing on PubChem BioAssay, this text covers composite z-score, composite Z-score and z-score for six compounds.

One experiment addresses Albumin (Bos taurus) (UniProt P02769). The experiment in a line: bovine serum albumin binders on microarray, profiling panel, artefact control for SMM control protein annotation, biochemical, small-molecule microarray, Alexa647 label, 635/667 nm fluorescence (AID 1118).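 Further: score merges 667 nm emission intensity and signal-to-noise per printed compound spot.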 The note with it: BSA-A647 binding, fluorescence 635 nm, higher = more signal.
The nature of experiment [1]: small-molecule microarray binders of probe aXIP, primary screen, biochemical, NeuroSMM set, 635/667 nm fluorescence (AID 1119).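 Further: probe is the protein aXip251-270 applied at 1 µg/mL to compound-printed slides; binding of probe to printed compounds measured as 667 nm fluorescence plus signal to noise.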 The note with it: higher = more signal, called active from +8 up or from −8 down.
The nature of experiment [2]: small-molecule binders of probe aNOTCH3, primary screen, biochemical, small-molecule microarray, 635/667 nm fluorescence (AID 1120).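 Further: probe is a biotin-tagged antibody raised against NOTCH3 rather than NOTCH3 protein; score merges spot fluorescence near 667 nm with spot signal to noise.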 The note with it: higher = more signal.
A short description of experiment [3]: small-molecule binders of probe aNOTCH2, primary screen, biochemical, small-molecule microarray, 635/667 nm fluorescence (AID 1121).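 Further: score merges feature fluorescence read at 667 nm with its signal to noise.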 The note with it: higher = more signal.
Experiment [4] has as its target Carbonic anhydrase 2 (Homo sapiens) (UniProt P00918). Nature of the experiment: CAII small-molecule binders, profiling panel, biochemical, small-molecule microarray, Alexa647-labelled CAII (AID 1122). The note with it: CAII-A647 binding fluorescence, higher = more signal.
A short description of experiment [5]: COS7 lysate on small-molecule microarray, probe aHis, 635 nm (AID 1123).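 Further: z-score combines 667nm fluorescence intensity with signal-to-noise per printed compound spot.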 The note with it: COS7 cell lysate, fluorescence, higher = more signal.
A short description of experiment [6]: compound binding in COS7 lysate, probe aLAP1, primary screen, cell lysate, small-molecule microarray (AID 1124).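 Further: lysate comes from COS7 cells expressing LAP1 and is applied at 0.3 µg/mL; score merges spot fluorescence near 667 nm with signal-to-noise over triplicate slides.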 The note with it: probe aLAP1, fluorescence, higher = more signal.
A further experiment relates to Sam68 (KHDRBS1). The experiment in a line: Sam68 small-molecule binders, primary screen, biochemical, small-molecule microarray, 635 nm fluorescence (AID 1125).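 Further: score merges 667 nm channel intensity with signal to noise over triplicate slides.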 The note with it: small-molecule microarray binding, higher = more signal.
Experiment [7] has as its system Chordin-like protein 2 (CHRDL2). Nature of the experiment: CHRDL2 small-molecule binders, primary screen, biochemical, small-molecule microarray, 635 nm fluorescence (AID 1126).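 Further: printed compound slides probed with Chrdl2 protein at 4 µg/mL for 1 h at 4 C; score merges 667 nm emission intensity with signal to noise over three replicate slides.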 The note with it: small-molecule microarray binding, fluorescence 635 nm; higher = more signal.
For experiment [8], the target named is Concanavalin-A (Canavalia ensiformis) (UniProt P02866). Nature of the experiment: ConA small-molecule binders, primary screen, artefact control for SMM control protein annotation, biochemical, small-molecule microarray, Alexa647 label, 635 nm (AID 1127).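 Further: z combines 667 nm emission intensity with signal-to-noise across three replicate slides.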 The note with it: ConA-A647 binding fluorescence, higher = more signal.
Sequence of Concanavalin-A (Canavalia ensiformis) (P02866 whole entry, looked up): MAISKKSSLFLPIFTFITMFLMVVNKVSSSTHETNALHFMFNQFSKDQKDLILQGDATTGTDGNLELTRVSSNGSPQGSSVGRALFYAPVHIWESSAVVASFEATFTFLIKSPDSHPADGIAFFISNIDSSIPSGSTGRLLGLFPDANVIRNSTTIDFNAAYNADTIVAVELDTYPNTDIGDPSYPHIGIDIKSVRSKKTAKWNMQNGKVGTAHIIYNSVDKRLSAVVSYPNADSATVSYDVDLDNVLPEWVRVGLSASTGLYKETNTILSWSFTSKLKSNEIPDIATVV
Experiment [9] is described as follows: anti-His antibody binders, primary screen, artefact control for SMM control protein annotation, biochemical, small-molecule microarray, 635 nm fluorescence (AID 1128).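 Further: score merges feature fluorescence with signal-to-noise for each printed compound spot.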 The note with it: anti-His Alexa647 antibody binding, higher = more signal.
Experiment [10] relates to Human papillomavirus type 1a E7 protein (residues 1-88). Nature of the experiment: HPV1a E7 small-molecule binders, primary screen, biochemical, small-molecule microarray, residues 1-88, 635 nm (AID 1129). The note with it: small-molecule microarray binding, fluorescence 635 nm; higher = more signal.
For experiment [11], the target named is Focal adhesion kinase 1 (Homo sapiens) (UniProt Q05397). Nature of the experiment: small-molecule microarray binders of FAK, primary screen, biochemical, 635/667 nm fluorescence, BSA, DTT (AID 1130).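 Further: composite of spot emission at 667 nm and signal to noise over triplicate slides.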 The note with it: PTK2 binding, 635 nm fluorescence, higher = more signal.
Sequence of Focal adhesion kinase 1 (Homo sapiens) (Q05397 whole entry, looked up): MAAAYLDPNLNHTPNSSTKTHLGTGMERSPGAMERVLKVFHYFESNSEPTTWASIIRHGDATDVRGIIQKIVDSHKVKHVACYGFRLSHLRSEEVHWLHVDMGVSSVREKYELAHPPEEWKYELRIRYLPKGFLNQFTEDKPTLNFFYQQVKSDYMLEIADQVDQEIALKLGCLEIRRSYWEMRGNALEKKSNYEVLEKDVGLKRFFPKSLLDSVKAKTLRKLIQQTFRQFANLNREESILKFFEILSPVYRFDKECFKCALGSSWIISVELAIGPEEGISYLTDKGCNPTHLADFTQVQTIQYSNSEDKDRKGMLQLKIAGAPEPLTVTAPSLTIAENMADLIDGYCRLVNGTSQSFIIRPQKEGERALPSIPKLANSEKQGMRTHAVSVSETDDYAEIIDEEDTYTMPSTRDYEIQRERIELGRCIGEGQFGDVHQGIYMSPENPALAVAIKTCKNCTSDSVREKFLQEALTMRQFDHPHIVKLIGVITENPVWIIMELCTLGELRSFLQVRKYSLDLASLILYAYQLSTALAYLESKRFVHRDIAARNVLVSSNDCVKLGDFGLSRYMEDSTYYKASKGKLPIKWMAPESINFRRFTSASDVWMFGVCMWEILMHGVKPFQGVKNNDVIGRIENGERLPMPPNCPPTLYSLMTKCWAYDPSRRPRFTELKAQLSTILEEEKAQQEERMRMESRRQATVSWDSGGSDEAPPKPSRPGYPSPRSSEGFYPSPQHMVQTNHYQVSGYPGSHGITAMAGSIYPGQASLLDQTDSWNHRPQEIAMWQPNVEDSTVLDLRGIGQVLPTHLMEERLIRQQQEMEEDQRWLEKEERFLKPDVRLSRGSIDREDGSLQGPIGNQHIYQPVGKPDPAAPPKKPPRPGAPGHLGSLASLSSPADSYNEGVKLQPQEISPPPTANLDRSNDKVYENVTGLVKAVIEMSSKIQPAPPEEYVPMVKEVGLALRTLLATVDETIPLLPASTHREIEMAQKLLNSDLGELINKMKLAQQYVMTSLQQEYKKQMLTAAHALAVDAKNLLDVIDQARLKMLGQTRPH
Experiment [12] deals with Fibrinogen (Alexa647-labelled). Nature of the experiment: fibrinogen binders on compound microarrays, profiling panel, artefact control for SMM control-protein annotation, biochemical, small-molecule microarray, 635/667 nm fluorescence (AID 1131).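 Further: z-score merges 667 nm fluorescence with per-spot signal-to-noise over triplicate slides.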 The note with it: fibrinogen-A647 binding fluorescence, higher = more signal.
Experiment [13] deals with Follistatin (Homo sapiens) (UniProt P19883). The experiment in a line: follistatin binders on small-molecule microarrays, primary screen, biochemical, small-molecule microarray, 635/667 nm fluorescence (AID 1132). The note with it: FST binding, 635 nm fluorescence, higher = more signal.
Sequence of Follistatin (Homo sapiens) (P19883 whole entry, looked up): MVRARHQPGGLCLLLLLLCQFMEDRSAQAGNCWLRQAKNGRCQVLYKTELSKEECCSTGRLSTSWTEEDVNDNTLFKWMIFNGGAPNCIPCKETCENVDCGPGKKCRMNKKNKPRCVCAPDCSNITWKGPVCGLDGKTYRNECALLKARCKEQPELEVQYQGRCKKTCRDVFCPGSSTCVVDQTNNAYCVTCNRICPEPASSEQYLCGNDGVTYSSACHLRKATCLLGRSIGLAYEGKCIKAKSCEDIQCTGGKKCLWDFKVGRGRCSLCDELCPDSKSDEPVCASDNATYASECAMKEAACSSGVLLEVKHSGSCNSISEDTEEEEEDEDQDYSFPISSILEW
Experiment [14] addresses Fibroblast growth factor 2 (Homo sapiens) (UniProt P09038). Nature of the experiment: FGF2 binders on small-molecule microarrays, primary screen, biochemical, small-molecule microarray, 635/667 nm fluorescence (AID 1133). The note with it: small-molecule microarray binding, FGF2, fluorescence 635/667; higher = more signal.
Experiment [15] in a line: mitochondrial membrane potential change in A549 cells, profiling panel, cell-based, JC-1 fluorescence, basal, 24 h, 100 nL (AID 1138).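 Further: A549 lung adenocarcinoma cells under basal conditions with no added stimulus; test concentration not given here.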 The note with it: higher = more signal.
Another experiment relates to Lefty1. The experiment in a line: Lefty1 binders on small-molecule microarrays, primary screen, biochemical, small-molecule microarray, 635/667 nm fluorescence (AID 1139). The note with it: small-molecule microarray binding, fluorescence 635/667; higher = more signal.
The test system of experiment [16] is wheat germ agglutinin (Triticum aestivum), Alexa647-labelled. Nature of the experiment: wheat germ agglutinin binders on compound microarrays, profiling panel, artefact control for SMM control-protein annotation, biochemical, small-molecule microarray, 635/667 nm fluorescence (AID 1140).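 Further: score merges 667 nm feature emission with signal to noise over triplicate slides.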 The note with it: WGA-A647 binding, 635 nm fluorescence, higher = more signal.

In experiment [17] the target is Luciferin 4-monooxygenase (Photinus pyralis) (UniProt P08659). The experiment in a line: firefly luciferase enzyme inhibitors, primary screen, biochemical, luminescence, purified enzyme, 2006 set (AID 1141).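 Further: cell-free assay with purified firefly luciferase at 100 ng per well in PBS; test concentration not given here.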 The note with it: SteadyGlo luminescence, 30 min, higher = more signal, called active from +8 up or from −8 down.
Sequence of Luciferin 4-monooxygenase (Photinus pyralis) (P08659 whole entry, looked up): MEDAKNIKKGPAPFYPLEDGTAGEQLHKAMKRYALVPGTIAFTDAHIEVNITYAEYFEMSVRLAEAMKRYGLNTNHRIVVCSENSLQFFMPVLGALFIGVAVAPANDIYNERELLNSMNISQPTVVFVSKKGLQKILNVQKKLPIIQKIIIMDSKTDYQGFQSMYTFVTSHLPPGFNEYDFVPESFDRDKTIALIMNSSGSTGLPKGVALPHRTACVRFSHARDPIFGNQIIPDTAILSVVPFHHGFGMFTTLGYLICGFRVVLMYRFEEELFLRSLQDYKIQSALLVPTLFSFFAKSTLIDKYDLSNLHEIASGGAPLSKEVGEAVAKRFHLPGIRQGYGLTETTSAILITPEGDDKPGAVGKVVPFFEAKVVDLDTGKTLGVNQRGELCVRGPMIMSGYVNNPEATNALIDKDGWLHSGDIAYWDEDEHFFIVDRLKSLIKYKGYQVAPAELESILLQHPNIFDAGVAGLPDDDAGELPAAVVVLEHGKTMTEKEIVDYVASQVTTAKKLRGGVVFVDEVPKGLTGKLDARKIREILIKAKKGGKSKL

Active and inactive are the calls of the source.

Sequence of Fibroblast growth factor 2 (Homo sapiens) (P09038 whole entry, looked up): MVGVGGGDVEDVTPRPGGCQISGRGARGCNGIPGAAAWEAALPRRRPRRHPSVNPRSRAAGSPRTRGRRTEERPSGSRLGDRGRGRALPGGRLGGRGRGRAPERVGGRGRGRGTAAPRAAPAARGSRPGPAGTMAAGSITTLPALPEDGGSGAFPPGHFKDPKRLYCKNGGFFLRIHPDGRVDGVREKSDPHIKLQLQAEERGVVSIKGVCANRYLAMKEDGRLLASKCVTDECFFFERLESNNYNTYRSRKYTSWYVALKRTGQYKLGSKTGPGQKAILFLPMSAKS
Sequence of Albumin (Bos taurus) (P02769 whole entry, looked up): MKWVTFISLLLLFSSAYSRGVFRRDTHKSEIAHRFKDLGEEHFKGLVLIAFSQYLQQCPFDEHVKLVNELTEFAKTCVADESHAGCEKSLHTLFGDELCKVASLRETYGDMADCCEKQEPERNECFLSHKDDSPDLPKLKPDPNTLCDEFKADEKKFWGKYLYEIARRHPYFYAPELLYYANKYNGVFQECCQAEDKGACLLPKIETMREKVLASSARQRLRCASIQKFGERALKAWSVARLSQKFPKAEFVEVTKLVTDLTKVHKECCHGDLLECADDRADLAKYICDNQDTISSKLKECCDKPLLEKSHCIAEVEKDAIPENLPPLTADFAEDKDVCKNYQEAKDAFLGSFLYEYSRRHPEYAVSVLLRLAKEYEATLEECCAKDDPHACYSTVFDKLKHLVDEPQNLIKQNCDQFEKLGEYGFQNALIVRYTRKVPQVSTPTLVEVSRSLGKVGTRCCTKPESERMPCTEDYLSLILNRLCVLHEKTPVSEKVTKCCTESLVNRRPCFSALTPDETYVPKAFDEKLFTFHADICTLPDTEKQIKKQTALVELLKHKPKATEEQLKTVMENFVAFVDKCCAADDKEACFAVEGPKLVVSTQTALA

Turning to `O=C1c2ccccc2[C@](Cc2ccccc2I)(C(=O)NCc2ccccc2)[C@H](c2ccc(CO)cc2)N1Cc1ccccc1C(F)(F)F`, the composite z-score is 0.609 in the experiment with Albumin (Bos taurus); -0.253 in experiment [2]; -0.11 in experiment [3]; 0.631 in experiment [4]; 1.37 in experiment [5]; 0.595 in [6]. Also, the composite z-score in the experiment with Sam68 (KHDRBS1) is 0.514; in [7] it was -1.84; in experiment [8], -0.32; in experiment [9], -0.77; in experiment [10] it was -0.455; in experiment [11], -0.328. In addition, the composite z-score in [12] was -0.373; in experiment [13] it was -1.2; in experiment [14], -1.36; in the experiment on Lefty1, -1.22; in experiment [16], -1.12. The composite Z-score in experiment [1] is -0.342 (inactive). Further, the z-score in [15] was 1.11; in [17] it was -1.09 (inactive).
Regarding `CN1C(=O)C2C=CC(C(O)c3ccc(N(C)C)cc3)N(Nc3ccc([N+](=O)[O-])cc3[N+](=O)[O-])C2C1=O` (stereo not given), the composite z-score was 0.944 with Albumin (Bos taurus); 0.586 in [2]; 0.0683 in [3]; 0.729 in experiment [4]; 2.72 in experiment [5]; 1.4 in [6]. Also, the composite z-score in the experiment with Sam68 (KHDRBS1) came out at 1.21; in experiment [7], 0.556; in experiment [8] it was 0.884; in experiment [9] it was 1.54; in [10], 1.23; in experiment [11] it was 0.171. Further, the composite z-score is 1.01 in [12]; 1.26 in experiment [13]; -0.0151 in [14]; -0.375 with Lefty1; 1.24 in experiment [16]. Besides, in experiment [1], the composite Z-score was -0.399 (inactive). The z-score in experiment [15] is 0.469; in experiment [17] it was -1.2 (inactive).
In the case of `COC(=O)[C@@]1(Cc2ccccc2N=[N+]=[N-])N=C(c2ccc(OCCCO)cc2)O[C@H]1c1ccccc1CN=[N+]=[N-]`, the composite z-score was -0.487 with Albumin (Bos taurus); -0.0699 in experiment [2]; 0.0341 in [3]; 0.571 in experiment [4]; 2.1 in experiment [5]; -0.113 in experiment [6]. In addition, the composite z-score was 1.22 in the experiment with Sam68 (KHDRBS1); 0.0008 in experiment [7]; 0.456 in experiment [8]; 1.65 in experiment [9]; 1.02 in [10]; 0.926 in [11]. Further, the composite z-score is 0.168 in [12]; 1.29 in experiment [13]; 0.609 in experiment [14]; -0.213 in the experiment on Lefty1; 0.727 in experiment [16]. Further, the composite Z-score in experiment [1] is 0.289 (inactive). Moreover, the z-score in experiment [15] is 1.02; in experiment [17], -1.76 (inactive).
Turning to `COC(=O)C[C@H]1O[C@]2(C(=O)N(C)c3ccccc32)[C@@H](C)[C@@H]1[Si](C)(C)c1ccc(OC)cc1`, the composite z-score with Albumin (Bos taurus) was 0.163; in experiment [2], 0.0185; in experiment [3] it was -0.135; in experiment [4] it was 0.158; in experiment [5], 0.342; in [6], 0.494. The composite z-score in the experiment with Sam68 (KHDRBS1) stood at 0.567; in [7] it was 0.291; in experiment [8] it was 0.598; in experiment [9], 0.284; in experiment [10], 0.824; in experiment [11], 0.0035. For the same compound, the composite z-score amounted to 0.728 in [12]; 0.328 in [13]; 0.792 in experiment [14]; 1.33 in the experiment on Lefty1; 0.332 in experiment [16]. Also, the composite Z-score in experiment [1] is -0.211 (inactive). The z-score in experiment [15] was 0.569; in experiment [17], -0.274 (inactive).
As to `O=C1C2C=CC(C(O)Cc3ccccc3)N(Nc3ccc([N+](=O)[O-])cc3)C2C(=O)N1c1ccccc1` (stereo not given), the composite z-score with Albumin (Bos taurus) came out at 0.944; in experiment [2], 0.357; in experiment [3] it was 0.401; in experiment [4] it was 0.759; in experiment [5], 1.02; in experiment [6], 0.517. Moreover, the composite z-score was 0.719 with Sam68 (KHDRBS1); 0.709 in experiment [7]; 0.185 in experiment [8]; 1.46 in experiment [9]; 1.01 in [10]; 0.331 in [11]. For the same compound, the composite z-score in experiment [12] is 0.405; in experiment [13], 0.252; in experiment [14], -0.165; in the experiment on Lefty1, -0.0551; in experiment [16], 0.245. For the same compound, the composite Z-score in experiment [1] was -0.205 (inactive). Also, the figures for the z-score in experiment [15] and in experiment [17] were -0.75 and 1.36 (inactive), respectively.
On to `C=CC[C@@]12N=C(c3ccc(OCCCO)cc3)O[C@@H]1c1ccccc1CN(Cc1ccccc1)C2=O`, for which the composite z-score was 0.127 with Albumin (Bos taurus); 0.0242 in experiment [2]; -0.053 in experiment [3]; 0.496 in [4]; 1.96 in experiment [5]; 0.377 in [6]. Moreover, the composite z-score in the experiment with Sam68 (KHDRBS1) was determined as 1.29; in [7] it was 0.213; in experiment [8], 1.02; in experiment [9] it was 2.93; in experiment [10], 1.18; in [11], 1.05. Moreover, the composite z-score in [12] came out at 0.639; in [13], 1.33; in experiment [14], 0.761; in the experiment on Lefty1, 0.239; in experiment [16] it was 0.65. The composite Z-score in experiment [1] was 0.999 (inactive). The z-score was -0.309 in experiment [15] and -1.79 (inactive) in experiment [17].
